The values that follow come from PubChem BioAssay (Tox21).

Test [1] deals with Peroxisome proliferator-activated receptor delta (Homo sapiens) (UniProt Q03181). The test can be described thus: qHTS assay to identify small molecule agonists of the peroxisome proliferator-activated receptor delta (PPARd) signaling pathway (AID 743212; calls by dose curve). The conditions noted are these: HEK293H PPARd-UAS-bla, beta-lactamase FRET ratio, 17 h; series mostly up to 62.6 µM. The gist of the method:
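Cells expressing a UAS-driven beta-lactamase reporter (PPARd-bla HEK293H) were given test compounds after a 5 h settle and kept at 37 C. Reporter activity was then measured as FRET fluorescence using LiveBLAzer B/G substrate.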

The nature of test [2]: qHTS assay to identify small molecule agonists of the peroxisome proliferator-activated receptor delta (PPARd) signaling pathway - cell viability counter screen (AID 743211). Note: nearly all actives have a fitted effect of over 55% in size. Note: potency is the fitted concentration of half-maximal effect. To be noted: PPARd-bla HEK293H viability, CellTiter-Glo luminescence, 17 h; series mostly up to 62.6 µM. Summed up:
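Read-out: CellTiter-Glo luminescence, 30 min RT, measured in the same wells as the beta-lactamase reporter. Cells: GeneBLAzer PPAR delta UAS-bla HEK293H, 3000 cells/well, compound exposure 17 h at 37C.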
A general note: Quantitative high-throughput screening tests each substance at several concentrations.

A short description of test [3]: qHTS assay to identify small molecule agonists of the farnesoid-X-receptor (FXR) signaling pathway - cell viability counter screen (AID 743218). Note: nearly all actives have a fitted effect of over 45% in size. Note: potency is the fitted concentration of half-maximal effect. To be noted: FXR-bla HEK293T viability, CellTiter-Glo luminescence, 16 h; series mostly up to 62.6 µM. The gist of the method:
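Cells were seeded, left 5 h at 37 C and 5% CO2, then dosed with compound in DMSO for 16 h. After the beta-lactamase FRET read, CellTiter-Glo was added and luminescence measured 30 min later.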

The target in test [4] is Vitamin D3 receptor (Homo sapiens) (UniProt P11473). Kind of test: qHTS assay to identify small molecule agonists of the vitamin D receptor (VDR) signaling pathway (AID 743222; calls by dose curve). To be noted: HEK293T VDR-UAS-bla, beta-lactamase FRET ratio, 16 h; series mostly up to 63.5 µM. Summed up:
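Cells carrying a VDR-driven beta-lactamase reporter are seeded at 2,000 per well and rested 4 h. Compounds in DMSO are added for 16 h at 37C, and FRET substrate fluorescence is measured after 2 h at room temperature.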

A short description of test [5]: qHTS assay to identify small molecule antagonists of the peroxisome proliferator-activated receptor delta (PPARd) signaling pathway - cell viability counter screen (AID 743213). Note: nearly all actives have a fitted effect of over 50% in size. Note: potency is the fitted concentration of half-maximal effect. The conditions noted are these: PPARd-bla HEK293H viability, CellTiter-Glo luminescence, 17 h; series mostly up to 62 µM. Summed up: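 HEK293H PPARd UAS-bla cells, 5 h pre-incubation, compound + L165041 300 nM final, 17 h 37 C; B/G FRET substrate 2 h RT; then CellTiter-Glo 30 min RT, luminescence.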

Test [6] addresses Bile acid receptor (Homo sapiens) (UniProt Q96RI1). The test can be described thus: qHTS assay to identify small molecule antagonists of the farnesoid-X-receptor (FXR) signaling pathway (AID 743217; active = well fitted inhibition curve with a large enough effect in the signal ratio in the repeat runs, not every such curve was filed as active; the % refers to the signal ratio). The conditions noted are these: HEK293T FXR-UAS-bla, beta-lactamase ratio, CDCA-stimulated, 16 h; series mostly up to 62.6 µM. The gist of the method:
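Cells carrying a UAS-driven beta-lactamase reporter (GeneBLAzer FXR-UAS-bla HEK 293T) were plated and rested 5 h at 37 °C. Compounds in DMSO were added alongside chenodeoxycholic acid agonist at 50 uM final and left 16 h at 37 °C before FRET substrate readout.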

Test [7] is described as follows: qHTS assay to identify small molecule antagonists of the farnesoid-X-receptor (FXR) signaling pathway - cell viability counter screen (AID 743221; active = well fitted cell-killing curve with a large enough effect in the repeat runs, not every such curve was filed as active; note: nearly all actives have a fitted effect of over 50% in size; note: potency is the fitted concentration of half-maximal effect). The conditions noted are these: FXR-bla HEK293T viability, CellTiter-Glo luminescence, 16 h; series mostly up to 62.6 µM. Summed up: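 HEK 293T FXR-bla cells, 5 h pre-incubation; compound + CDCA 50 uM final, 16 h, 37 C; beta-lactamase FRET read first, then CellTiter-Glo luminescence, 30 min RT.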

The target in test [8] is Vitamin D3 receptor (Homo sapiens) (UniProt P11473). Kind of test: qHTS assay to identify small molecule antagonists of the vitamin D receptor (VDR) signaling pathway (AID 743223; active = well fitted inhibition curve with a large enough effect in the signal ratio in the repeat runs, not every such curve was filed as active; the % refers to the signal ratio). The conditions noted are these: VDR-UAS-bla HEK293T, beta-lactamase FRET ratio, 16 h; series mostly up to 61 µM. The gist of the method:
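Beta-lactamase reporter read-out: FRET substrate fluorescence after 2 h at room temperature, following 16 h exposure of VDR-bla cells to test compound plus 3 nM (final) 1alpha,25-dihydroxyvitamin D3 agonist at 37C.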

Test [9] deals with Bile acid receptor (Homo sapiens) (UniProt Q96RI1). Kind of test: qHTS assay to identify small molecule agonists of the farnesoid-X-receptor (FXR) signaling pathway (AID 743220; active = well fitted activation curve with a large enough effect in the signal ratio in the repeat runs, not every such curve was filed as active; the % refers to the signal ratio). To be noted: HEK293T FXR-UAS-bla, beta-lactamase FRET ratio, 16 h; series mostly up to 62.6 µM. Summed up:
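FXR-UAS-bla HEK 293T cells carrying a UAS-driven beta-lactamase reporter were plated for 5 h at 37C/5% CO2, then exposed to DMSO-dissolved Tox21 10K compounds for 16 h at 37C. A LiveBLAzer B/G FRET substrate was loaded for 2 h at room temperature before fluorescence reading.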

Test [10] has as its target Peroxisome proliferator-activated receptor delta (Homo sapiens) (UniProt Q03181). Kind of test: qHTS assay to identify small molecule antagonists of the peroxisome proliferator-activated receptor delta (PPARd) signaling pathway (AID 743215; active = well fitted inhibition curve with a large enough effect in the signal ratio in the repeat runs, not every such curve was filed as active; the % refers to the signal ratio;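 note: cells stimulated with agonist L165041 at 300 nM final during compound exposure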; note: potency is the fitted concentration of half-maximal effect). To be noted: HEK293H PPARd-UAS-bla, beta-lactamase FRET ratio, antagonist, 17 h; series mostly up to 62 µM. The gist of the method:
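Cells: HEK293H with a UAS-driven beta-lactamase reporter responsive to PPARd. Compounds were co-added with L165041 (300 nM, final) and incubated 17 h at 37 C before a 2 h room-temperature FRET substrate step and fluorescence reading.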

Several values for one entry are separate records, joined by “and”; a condition that tells them apart may be missing. Identical values can stand only once. Results filed as inconclusive are left out. Activity calls are given as the source filed them. Unless noted, calls come from the whole dose curve; as a rule, active = well fitted curve in the direction sought with a large enough effect in the repeat runs; inconclusive = weak or mixed curves; inactive = no such curve, though single readings can be large; an effect the other way counts as inactive or inconclusive.
% is set by controls: 0 for no effect and ±100 for the full control effect.

Bile acid receptor (Homo sapiens), sequence (Q96RI1 whole entry, looked up): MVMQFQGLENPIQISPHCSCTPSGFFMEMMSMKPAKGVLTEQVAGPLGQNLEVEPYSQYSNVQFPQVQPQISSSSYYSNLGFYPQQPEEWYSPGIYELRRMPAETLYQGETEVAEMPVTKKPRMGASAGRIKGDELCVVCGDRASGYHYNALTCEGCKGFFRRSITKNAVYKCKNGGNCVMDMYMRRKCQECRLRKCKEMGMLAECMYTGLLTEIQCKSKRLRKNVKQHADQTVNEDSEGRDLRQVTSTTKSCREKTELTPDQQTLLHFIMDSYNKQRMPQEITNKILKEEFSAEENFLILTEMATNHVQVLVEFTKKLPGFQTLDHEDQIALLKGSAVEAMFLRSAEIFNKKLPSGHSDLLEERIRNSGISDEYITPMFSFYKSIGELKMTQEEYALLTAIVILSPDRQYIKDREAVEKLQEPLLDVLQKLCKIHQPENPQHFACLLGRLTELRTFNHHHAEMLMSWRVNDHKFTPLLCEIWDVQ
Peroxisome proliferator-activated receptor delta (Homo sapiens), sequence (Q03181 whole entry, looked up): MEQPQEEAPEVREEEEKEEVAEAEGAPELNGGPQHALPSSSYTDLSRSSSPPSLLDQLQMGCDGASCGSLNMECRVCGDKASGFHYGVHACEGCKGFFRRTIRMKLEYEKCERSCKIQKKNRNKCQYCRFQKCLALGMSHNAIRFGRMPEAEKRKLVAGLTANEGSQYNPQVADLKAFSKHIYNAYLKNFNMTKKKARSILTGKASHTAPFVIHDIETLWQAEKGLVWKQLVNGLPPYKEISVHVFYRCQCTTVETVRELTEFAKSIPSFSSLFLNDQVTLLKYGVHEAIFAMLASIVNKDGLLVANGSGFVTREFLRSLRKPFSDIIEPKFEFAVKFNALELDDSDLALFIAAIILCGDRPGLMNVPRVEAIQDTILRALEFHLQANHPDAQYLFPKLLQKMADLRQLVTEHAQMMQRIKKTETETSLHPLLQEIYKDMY
Vitamin D3 receptor (Homo sapiens), sequence (P11473 whole entry, looked up): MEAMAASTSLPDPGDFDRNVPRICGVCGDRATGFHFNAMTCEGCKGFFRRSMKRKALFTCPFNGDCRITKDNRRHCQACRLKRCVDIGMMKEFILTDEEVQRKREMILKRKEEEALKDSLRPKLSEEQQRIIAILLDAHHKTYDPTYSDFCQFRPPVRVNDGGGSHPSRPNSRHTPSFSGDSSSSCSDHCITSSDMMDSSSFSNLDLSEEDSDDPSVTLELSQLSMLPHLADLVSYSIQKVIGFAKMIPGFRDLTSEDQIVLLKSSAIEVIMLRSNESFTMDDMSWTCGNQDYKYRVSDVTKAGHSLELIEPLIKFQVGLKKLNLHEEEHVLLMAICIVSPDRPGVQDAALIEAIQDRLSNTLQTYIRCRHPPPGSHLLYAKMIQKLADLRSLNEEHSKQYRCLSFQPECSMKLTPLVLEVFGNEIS

Regarding `COc1ccc(-n2nc(CCC(=O)N(C)O)cc2-c2ccc(Cl)cc2)cc1`, the result in test [1] was inactive.

As for `CCOC(=O)N1CCC(=C2c3ccc(Cl)cc3CCc3cccnc32)CC1`, the Potency is 27.5 µM (active) and 29.8 µM (active) in test [2]; 21.9 µM (active) in [3]. The Potency entry in [4] was “inactive”.

On to `CCOC(=O)[C@@](C)(N)Cc1ccc(O)c(O)c1`, for which the result in [1] was inactive. In addition, the Potency entry in test [5], in test [6], in test [3], in test [7], in test [4] and in test [8] was “inactive” each time.

As to `CN(C)CCCN1c2ccccc2Sc2ccc(C(F)(F)F)cc21`, the Potency is 29.8 µM (active) in test [2] and 11.9 µM (active) in test [3]. Moreover, the Potency result in test [9] and in test [4] was “inactive” in each case.

In the case of `c1ccc(Nc2cccc3ccccc23)cc1`, the Potency entry in test [2], in test [10], in test [3], in [7], in test [4] and in test [8] was “inactive” each time.

Take `CCCCCCCCCCCCN(CCO)CCO`: the Potency in test [2] was 38.7 µM (active); in test [3] it was 54.7 µM (active).

With `O=C1NCN(c2ccccc2)C12CCN(CCCC(c1ccc(F)cc1)c1ccc(F)cc1)CC2`, the Potency was 21.1 µM (active) in [2], 26.6 µM (active) in [3] and 33.5 µM (active) in [7].

With `CCN(CC)CCCN(c1ccccc1)C1Cc2ccccc2C1`, the result in test [1] was inactive. The Potency entry in test [10], in [3], in [7], in test [4] and in [8] was “inactive” throughout.

Turning to `N[C@@H](CSSC[C@H](N)C(=O)O)C(=O)O`, in [1], the activation is -7.58% [at 0.55 µM] (inactive). Moreover, the activity change, negative = inhibition in [6] is 8.01% [at 0.55 µM] (inactive). Besides, in test [3], the viability change, negative = cytotoxic is -3.16% [at 0.55 µM] (inactive). The activity change, negative = cytotoxicity in test [7] was 5.98% [at 0.55 µM] (inactive).

In the case of `CCN(CC)c1ccc(N)cc1`, the Potency in [5] is 31.7 µM (active). Further, the Potency result in test [6] is “inactive”.

For `Cc1nc(Nc2ncc(C(=O)Nc3c(C)cccc3Cl)s2)cc(N2CCN(CCO)CC2)n1`, the result in [1] was inactive. Further, in test [10], the Potency is 473 nM (active).

As for `CC(C)c1ccc(O)c(C(C)C)c1`, the result in [1] was inactive. Moreover, the Potency entry in test [10], in test [3] and in test [4] was “inactive” in each case.

For the compound `COc1cccc(CCc2ccccc2OCC(CN(C)C)OC(=O)CCC(=O)O)c1` (stereo unspecified), the outcome in [1] was inactive. Further, the Potency entry in test [10], in [6], in test [3], in test [9], in [4] and in test [8] was “inactive” each time.

In the case of `CCN(CC)CCOC(=O)C1(C2CCCCC2)CCCCC1`, the outcome in test [1] was inactive. Also, the Potency entry in test [5], in test [3], in [7], in test [4] and in test [8] was “inactive” throughout.

As to `c1cc(OCC2CO2)cc(OCC2CO2)c1` (stereo unspecified), the outcome in test [1] was inactive. In addition, the Potency result in [6], in [3], in [7] and in test [4] was “inactive” in each case.

Turning to `O=C(O)c1cccc(Cl)n1`, in [1], the outcome was inactive. Moreover, the Potency entry in test [3] and in test [7] was “inactive” each time.

`C[C@]12CC[C@H]3C(=CCc4cc(O)ccc43)[C@@H]1CCC2=O`: the outcome in test [1] was inactive. For the same compound, the Potency entry in test [10], in test [3] and in test [4] was “inactive” each time.

Take `CC=O`: the Potency was 40.7 µM (active) in [5] and 45.7 µM (active) in test [3].
